JMJD2A Tudor inh – blocks the human JMJD2A Tudor domain. AID 504339. AlphaScreen JMJD2A-Tudor / H3K4me3 peptide binding. Potency, µM (top dose mostly 114 µM), usual class: inhibitors. O75164. 4.4% of 390,000 active; further: nearly all actives have a fitted effect of over 50% in size
HP1b chromo inh – inhibitors of HP1-beta chromodomain binding to methylated histone tails; AlphaScreen HP1-beta / biotin-H3K9me3 peptide binding; Potency, µM (series often up to 114 µM), usual class: inhibitors; 0.56% of 390,000 active; further: nearly all actives have a fitted effect of over 70% in size
Target sequence (P83916 whole entry, looked up): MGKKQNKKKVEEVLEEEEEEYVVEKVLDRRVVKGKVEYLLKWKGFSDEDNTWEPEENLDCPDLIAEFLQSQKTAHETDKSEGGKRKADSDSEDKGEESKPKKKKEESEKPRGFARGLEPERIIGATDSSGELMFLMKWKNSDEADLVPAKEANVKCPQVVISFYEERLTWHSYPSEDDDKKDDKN
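Compound inhibition of the preformed complex between 50 nM HP1-beta and 50 nM biotinylated H3K9me3 peptide was read by AlphaScreen. Buffer was PBS pH 7.4 with 0.01% Tween-20. Incubations ran 30 min at room temperature, with 10 ug/mL donor/acceptor beads.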
BAZ2B block – blocks human BAZ2B; Potency, µM (top dose mostly 114 µM), usual class: inhibitors; 4.4% of 360,000 active; Q9UIF8; AlphaScreen BAZ2B-H3K14Ac peptide displacement; further: nearly all actives have a fitted effect of over 60% in size
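Protein-peptide AlphaScreen: BAZ2B 50 nM, b-H3K14Ac 50 nM, 1x PBS pH 7.4 + 0.01% Tween-20. Preincubation 30 min RT; cpd 30 min RT (top 110 uM); beads 20 min RT, light-protected.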
G9a inh – G9a (human) methyltransferase inhibition. G9a H3K9 monomethylation, AlphaScreen, 2 h. Q96KQ7. AID 504332. 8.8% of 350,000 active. Potency, µM (doses to about 102 µM), usual class: inhibitors; further: nearly all actives have a fitted effect of over 75% in size
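G9a (20 nM) preincubated 15 min RT with compounds, then 500 nM biotinylated H3K9 peptide and 20 uM SAM added; 2 h RT reaction. Monomethyl-H3K9 product detected by AlphaScreen with anti-H3K9me1 antibody, streptavidin donor and anti-rabbit IgG acceptor beads.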
PLK1 PBD inh – blocks phosphopeptide binding to human PLK1 polo-box domain. P53350. Potency, µM, usual class: inhibitors. AID 720504. Plk1 PBD binding of FITC phosphopeptide, fluorescence polarization. 2.8% of 360,000 active; further: series mostly up to about 57 µM; nearly all actives have a fitted effect of over 65% in size
Target sequence (P53350 whole entry, looked up, the tested form may be a part): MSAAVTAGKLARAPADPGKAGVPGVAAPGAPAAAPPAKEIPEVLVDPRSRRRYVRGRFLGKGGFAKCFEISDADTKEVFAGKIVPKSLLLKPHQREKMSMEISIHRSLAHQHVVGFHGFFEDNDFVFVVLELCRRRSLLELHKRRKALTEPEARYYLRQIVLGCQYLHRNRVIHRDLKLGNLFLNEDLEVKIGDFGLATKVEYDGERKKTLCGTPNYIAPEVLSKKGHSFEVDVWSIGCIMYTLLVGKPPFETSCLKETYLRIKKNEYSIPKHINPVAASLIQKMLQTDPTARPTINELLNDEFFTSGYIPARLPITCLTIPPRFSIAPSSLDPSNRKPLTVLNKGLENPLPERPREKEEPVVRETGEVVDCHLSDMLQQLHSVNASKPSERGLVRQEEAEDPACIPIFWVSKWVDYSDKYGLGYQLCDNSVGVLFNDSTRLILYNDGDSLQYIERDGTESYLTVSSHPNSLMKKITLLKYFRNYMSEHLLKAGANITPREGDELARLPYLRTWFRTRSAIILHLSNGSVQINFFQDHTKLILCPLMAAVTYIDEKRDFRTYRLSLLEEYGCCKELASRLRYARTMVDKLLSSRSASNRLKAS
ALOX12 inh – ALOX12 (human) lipoxygenase inhibition | P18054 | purified 12hLO, xylenol orange hydroperoxide absorbance | Potency, µM (titrated, usually from 108 µM), most hits filed as inhibitors | 1.1% of 580,000 active | AID 1671190
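Purified human 12hLO (150 nM final) in 25 mM Hepes, 0.01% Triton X-100, pH 7.0 was preincubated 15 min at room temperature with compound. Then 40 uM arachidonic acid was added, 30 min. Hydroperoxide was read by Fe-XO absorbance ratio 573/405 nm.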
Of the large screens only hits and unclear results are named; the others gave an inactive call. Rows were chosen to be rich in hits. Some 9% of all compounds tested hit in one or more screens of this group. The call rests on the fitted dose curve; in most records, active means well fitted curve in the direction sought with a large enough effect; inconclusive means small, poorly fitted or top-dose-only effect, or another doubt; inactive means no such curve, though single readings can be large; an effect the other way counts as inactive or inconclusive.

Cc1c(C(=O)Nc2ccc(C(=O)O)cc2)nnn1-c1ccccc1	JMJD2A Tudor inh inconclusive (no result: PLK1 PBD inh)
FC(F)(F)c1cccc(CN2CCSCC2)c1	JMJD2A Tudor inh 22µM, HP1b chromo inh inconclusive, BAZ2B block 56µM, G9a inh 10µM, ALOX12 inh inconclusive
O=C(CCS(=O)(=O)c1ccc(Br)cc1)NCc1cccs1	JMJD2A Tudor inh 35.5µM, HP1b chromo inh 50.1µM, BAZ2B block 50.1µM, G9a inh inconclusive, PLK1 PBD inh inconclusive
Cc1[nH]n(-c2ccccc2)c(=O)c1C(=O)c1ccc([N+](=O)[O-])cc1	G9a inh 50µM, ALOX12 inh inconclusive
O=C(COC(=O)c1ccc(Cl)c([N+](=O)[O-])c1)c1ccc2c(c1)OCCO2	none (no result: JMJD2A Tudor inh, HP1b chromo inh, BAZ2B block, G9a inh, PLK1 PBD inh)
COCCn1c(=S)[nH]c2cc(C(=O)N3CCN(Cc4ccc5c(c4)OCO5)CC3)ccc2c1=O	JMJD2A Tudor inh inconclusive
C/C(=N\NC(=O)c1cc(C2CC2)nc2ccccc12)c1ccc(C(C)C)cc1	none (no result: JMJD2A Tudor inh, HP1b chromo inh, BAZ2B block, G9a inh, PLK1 PBD inh)
CCCCOc1ccc(/C=N/NC(=S)Nc2cccc(C)c2C)cc1	none
Cc1nc2cc(NC(C)C(=O)Nc3ccccc3C#N)ccc2o1 (centres undefined)	none (no result: JMJD2A Tudor inh, HP1b chromo inh, BAZ2B block, G9a inh, PLK1 PBD inh)
N#Cc1nc(-c2ccc(COc3ccccc3)o2)oc1N1CCCCC1	JMJD2A Tudor inh inconclusive, HP1b chromo inh inconclusive, BAZ2B block 5.01µM, G9a inh 4.47µM (no result: PLK1 PBD inh)
CCN(C(=O)COC(=O)c1ccc2[nH]c3c(c2c1)CCCC3)C1CCS(=O)(=O)C1 (centres undefined)	BAZ2B block inconclusive, G9a inh 50µM
O=C(NC1=C(Nc2ccc(F)cc2)C(=O)c2ccccc2C1=O)c1ccc(Cl)cc1	HP1b chromo inh inconclusive, G9a inh 5µM
CC(C)c1ccc2occ(-c3nn[nH]n3)c(=O)c2c1	JMJD2A Tudor inh 18µM, BAZ2B block 56µM, G9a inh inconclusive
CCCC1=C(C(=O)OCC)C(c2ccc(N(C)C)cc2)n2ncnc2N1 (centres undefined)	JMJD2A Tudor inh inconclusive, BAZ2B block inconclusive, G9a inh 45µM
Nc1ccc(C(=O)NCC(=O)O)cc1	none
CCc1ccc(-c2nc(CS(=O)CC(=O)NC3CC3)c(C)o2)cc1 (centres undefined)	G9a inh inconclusive
O=C(CCc1ncc(-c2ccccc2Cl)o1)N1CCN(S(=O)(=O)c2cc(F)ccc2F)CC1	none (no result: JMJD2A Tudor inh, HP1b chromo inh, BAZ2B block, G9a inh, PLK1 PBD inh)
Cc1c(C(=O)N(C)C)sc2nc(-c3ccccn3)[nH]c(=O)c12	JMJD2A Tudor inh 50.1µM, BAZ2B block 10µM, G9a inh inconclusive
O=S(=O)(N/N=C/c1ccc2c(c1)OCCO2)c1ccc(Cl)cc1	ALOX12 inh inconclusive
COC(=O)c1ccc(C)c(NC(=O)CCc2ccc(OC)c(OC)c2)c1	G9a inh 50.1µM
Cc1nn(-c2ccccc2)c2c1C(c1ccco1)C(C#N)=C(N)O2 (centres undefined)	JMJD2A Tudor inh 63µM, BAZ2B block 40µM, G9a inh 40µM, PLK1 PBD inh 27µM, ALOX12 inh inconclusive
CCC(C)S(=O)(=O)c1oc(-c2cccs2)nc1S(=O)(=O)c1ccccc1 (centres undefined)	G9a inh 17.8µM (no result: PLK1 PBD inh)
COCCn1c(=O)c(-c2cc(F)cc(F)c2)nc2cnc(N3CCOCC3)nc21	ALOX12 inh inconclusive (no result: JMJD2A Tudor inh, HP1b chromo inh, BAZ2B block, PLK1 PBD inh)
CCCn1c(SCC(=O)Nc2cc(S(=O)(=O)N3CCOCC3)ccc2OC)n[nH]c1=O	G9a inh 3.16µM, PLK1 PBD inh 29.9µM
CC(OC(=O)CCC1CCCCC1)C(=O)Nc1ccc(S(N)(=O)=O)cc1 (centres undefined)	G9a inh 56.2µM
Cc1cc(-c2ccn[nH]2)c(C)s1	none
COc1ccc(NC(=O)C(CC(=O)O)Cc2ccccc2)cc1 (centres undefined)	G9a inh inconclusive
CC(C)C(=O)Nc1ccc2c(c1)nc(CCN1CCN(c3ccccc3)CC1)n2C	none (no result: G9a inh)
Cn1cnc(S(=O)(=O)N2CCCN(S(=O)(=O)c3ccccc3)CCC(=O)NCC2)c1	none (no result: JMJD2A Tudor inh, HP1b chromo inh, BAZ2B block, G9a inh, PLK1 PBD inh)
CCOc1ccc(-c2nc(S(=O)(=O)c3ccccc3)c(N3CCC(C(N)=O)CC3)o2)cc1	JMJD2A Tudor inh 70.8µM, HP1b chromo inh inconclusive, BAZ2B block inconclusive, ALOX12 inh inconclusive (no result: G9a inh)
CC1CCN(C(=O)Cn2cc(SCC(=O)NCC3CCCO3)c3ccccc32)CC1 (centres undefined)	none
Cc1cc(NC(=O)CSc2nc(N)c(NC(=O)c3ccccc3)c(=O)[nH]2)no1	none
COc1ccc2c3c([nH]c2c1)[C@H](CO)N(C(=O)C1CCCC1)CC31CCN(C(=O)c2ccncc2)CC1	none (no result: JMJD2A Tudor inh, HP1b chromo inh, BAZ2B block, G9a inh, PLK1 PBD inh)
O=C(N/N=C/c1cc(Cl)c(O)c(Cl)c1)c1cc2c(ccc3ccccc32)o1	JMJD2A Tudor inh inconclusive, BAZ2B block 56µM, PLK1 PBD inh 24µM (no result: G9a inh)
COc1ccc(NC(=O)CN(C)CC(=O)Nc2ccc3c(c2)CCC3)cc1	none
O=[N+]([O-])c1ccccc1-c1ccc(C(=S)N2CCN(c3ccccc3)CC2)o1	JMJD2A Tudor inh 22µM, HP1b chromo inh inconclusive, BAZ2B block 8.9µM, PLK1 PBD inh 24µM, ALOX12 inh inconclusive (no result: G9a inh)
COc1ccccc1NC(=O)c1nc[nH]c1C(=O)Nc1ccccc1OC	HP1b chromo inh inconclusive, BAZ2B block inconclusive, G9a inh 11µM, PLK1 PBD inh inconclusive
CCc1ccc2c(c1)/C(=C/C(=O)c1cccs1)C(=O)N2	JMJD2A Tudor inh 12.6µM, BAZ2B block 11.2µM, G9a inh 11.2µM, PLK1 PBD inh inconclusive, ALOX12 inh inconclusive
Cc1cc2c(cc1C)NC(CC(=O)NCc1ccccc1)C(=O)N2 (centres undefined)	G9a inh 3.16µM
CC(NC(=O)c1ccc(SC(F)F)cc1)c1ccncc1 (centres undefined)	none (no result: JMJD2A Tudor inh, HP1b chromo inh, BAZ2B block, G9a inh, PLK1 PBD inh)
CCOC(=O)C(C(=O)NCCCN1CCOCC1)C1CCCCC1 (centres undefined)	none
O=C(Nc1ccc(O)c2c(=O)cc(-c3cccc(Cl)c3)oc12)c1ccccc1Cl	none
CCCCCC(=O)Nc1cc(S(=O)(=O)N2CCOCC2)ccc1N1CCCC1	G9a inh 28.2µM
COc1cccc(S(=O)(=O)N(C)C[C@H]2OCc3cn(nn3)CCCC(=O)N([C@@H](C)CO)C[C@@H]2C)c1	none (no result: JMJD2A Tudor inh, HP1b chromo inh, BAZ2B block, G9a inh)
Cc1ccc(S(=O)(=O)c2nc(-c3ccccc3)oc2N2CCCCCC2)cc1	HP1b chromo inh inconclusive, G9a inh inconclusive (no result: PLK1 PBD inh)
N#Cc1ccc(NCCc2ccccn2)c([N+](=O)[O-])c1	none (no result: G9a inh)
CC(=O)c1ccc(-c2ccc(C(=O)NCC3CCCO3)o2)cc1 (centres undefined)	G9a inh 79.4µM
CC(C)CC(=O)N1CCC2(CC1)CC(N(Cc1ccc(F)cc1)C1CC1)CCO2 (centres undefined)	none (no result: JMJD2A Tudor inh, HP1b chromo inh, BAZ2B block, G9a inh, PLK1 PBD inh)
COC(=O)c1ccc2c(=O)n(CCCCCC(=O)N3CCN(c4ccccc4)CC3)c(=O)[nH]c2c1	JMJD2A Tudor inh 56µM, PLK1 PBD inh 30µM
CN(C)c1ccc(CN(CC2CCCO2)C(=O)COc2ccccc2Cl)cc1 (centres undefined)	JMJD2A Tudor inh 45µM, HP1b chromo inh inconclusive, BAZ2B block 40µM, G9a inh 13µM (no result: PLK1 PBD inh)
